Screening results deposited in PubChem by several laboratories.
WT yeast gro inh: growth inhibition of WT strain, primary screen, mitochondrial fusion inhibitor project, WT and mutant strains, chemical genetic; inhibition, % at 10 µM; mitochondrial fusion phenotypic screen; 2.1% of 190,000 active; AID 1362, 2008; in the data active means inhibition above about 58%; tested in S. cerevisiae
TNF death inh: inhibitors of TNF-alpha triggered necroptosis, primary screen, cell-based, Jurkat FADD-/-, single concentration | Jurkat FADD-/- TNF necroptosis rescue, ATP luminescence, 24 h; 0 = TNF only, 100 = no-TNF cells | AID 463075, 2010 | 0.068% of 220,000 active | activation (protection from cell death), % at 10 µM;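 active means activation, meaning protection from cell death, of at least 50% relative to plate controls; inactive means activation below 50%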;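 further: necroptosis triggered by 40 ng/mL TNF-alpha added together with compound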
DTT redox prof: compounds producing H2O2 with reducing agent – biochemical, NIH compound library profiling, artefact control for MLSCN library redox annotation, primary screen. activation, % at 10 µM. DTT-dependent redox cycling H2O2, phenol red/HRP absorbance; 100% = 100 µM peroxide control, 0% = buffer. 0.03% of 200,000 active;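 active means activation of at least 50% relative to the plate's high and low controls in the primary single-dose screen; inactive means activation below 50%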;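 further: compound incubated with DTT at 0.8 mM final as the reducing agent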
PKD1 inh: inhibitors of human PKD1 kinase, biochemical, fluorescence polarization; Serine/threonine-protein kinase D1 (Homo sapiens), Q15139; PKD1 kinase fluorescence polarization assay; inhibition, % (no concentration beside the values); 0.056% of 200,000 active; AID 797, 2007; in the data active means inhibition above about 50%
Target sequence (Q15139 whole entry, looked up): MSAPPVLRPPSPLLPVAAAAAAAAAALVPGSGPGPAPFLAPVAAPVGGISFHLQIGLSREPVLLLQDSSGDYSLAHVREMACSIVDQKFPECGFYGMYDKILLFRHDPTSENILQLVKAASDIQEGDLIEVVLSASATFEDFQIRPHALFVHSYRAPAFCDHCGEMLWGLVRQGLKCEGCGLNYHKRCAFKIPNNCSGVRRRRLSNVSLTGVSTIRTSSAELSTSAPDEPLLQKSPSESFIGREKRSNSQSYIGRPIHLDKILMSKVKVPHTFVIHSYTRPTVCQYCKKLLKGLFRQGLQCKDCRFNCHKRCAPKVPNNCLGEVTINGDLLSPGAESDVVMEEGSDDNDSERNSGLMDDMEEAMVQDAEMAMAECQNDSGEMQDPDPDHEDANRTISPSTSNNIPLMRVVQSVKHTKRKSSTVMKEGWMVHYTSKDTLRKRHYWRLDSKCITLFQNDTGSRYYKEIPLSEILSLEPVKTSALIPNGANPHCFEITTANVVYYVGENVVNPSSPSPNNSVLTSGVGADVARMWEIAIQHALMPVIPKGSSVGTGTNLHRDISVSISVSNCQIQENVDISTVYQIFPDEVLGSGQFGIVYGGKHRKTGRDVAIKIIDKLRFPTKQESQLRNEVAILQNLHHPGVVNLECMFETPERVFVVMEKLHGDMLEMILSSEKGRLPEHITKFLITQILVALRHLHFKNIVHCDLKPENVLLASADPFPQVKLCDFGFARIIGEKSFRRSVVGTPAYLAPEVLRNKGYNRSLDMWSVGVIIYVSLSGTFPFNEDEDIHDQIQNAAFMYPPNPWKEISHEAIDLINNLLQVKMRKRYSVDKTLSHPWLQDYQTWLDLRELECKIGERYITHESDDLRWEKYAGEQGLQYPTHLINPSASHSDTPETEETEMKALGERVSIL
zVAD death inh: inhibitors of zVAD-triggered necroptosis, primary screen, L929 cells; L929 zVAD necroptosis rescue, ATP luminescence, 24 h; with zVAD 60 µM; viability rescue, % at 10 µM; 0.38% of 220,000 active;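 active means activation, scaled between plate controls, above about 75%, limit read from the data; inactive means activation under that limit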;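 further: 0% = zVAD with DMSO and 100% = DMSO alone without zVAD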
PERK inh: block of dimerizer-induced PERK translation repression, primary screen, PERK inhibitor project, CHO PERK-DD cells, SEAP luminescence, HTS; Eukaryotic translation initiation factor 2-alpha kinase 3 (Homo sapiens), Q9NZJ5; CHO PERK-DD fusion, SEAP luminescence translation reporter; inhibition, % at 5.6 µM; 0.17% of 220,000 active; AID 1416, 2008;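 active means inhibition above the mean inhibition of all tested compounds plus 3 SD, set separately per screening campaign, cut at about 2.9% in these data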;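 further: PERK kinase domain activated by AP20187 dimerizer at 100 nM; 0% = DMSO with dimerizer and 100% = rapamycin at 8.4 µM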
Numbers without * were called inactive; nt = no result given. Most compounds without a hit are left out; they make up all but 2.4% or so of the library.

SMILES | WT yeast gro inh | TNF death inh | DTT redox prof | PKD1 inh | zVAD death inh | PERK inh
Cc1ccc2sc(N(CCCN(C)C)C(=O)c3nc4ccccc4s3)nc2c1C | 59* | -13 | 0 | -2 | 13 | 1
CC(=O)Cc1nsc(NC(=O)c2ccc(-c3ccc(Cl)c(Cl)c3)o2)n1 | 69* | 3 | 0 | 1 | 3 | 0
COc1cc(Nc2nc(-c3ccccc3)c3cc(C)ccc3n2)cc(OC)c1OC | 73* | -2 | -1 | 5 | 0 | -1
Fc1ccc(NC(=S)Nc2ccccc2N2CCOCC2)cc1Cl | 61* | 0 | -1 | -2 | 0 | 1
Cc1cc(Cl)ccc1OCc1n[nH]c(=S)n1C1CCCCC1 | 94* | -1 | 2 | -6 | 0 | 0
O=C(CCCCCNc1nc(=S)[nH]c2ccccc12)NCCC1=CCCCC1 | 6 | 1 | 0 | -5 | 27 | 0
COc1cccc(/C=N/Nc2nc3ccccc3[nH]2)c1OC | nt | 12 | nt | nt | 7 | -3
O=C(CNc1cccc2ccccc12)N/N=C/c1ccc[nH]1 | nt | -16 | nt | nt | 0 | -1
COCCCNC(=O)c1ccc2c(c1)OCO2 | 5 | -2 | 3 | -14 | 0 | 1
CC(=O)Nc1nc(-c2ccc([N+](=O)[O-])cc2)cs1 | 9 | -1 | 0 | 1 | 1 | 0
NC(=O)N/N=C/C=C/c1ccc(F)cc1 | nt | 2 | nt | nt | 0 | 1
O=C(CNC(=S)N(Cc1ccccc1)Cc1cccs1)NCc1ccc(F)cc1 | 61* | -1 | 0 | 4 | -1 | -1
CCCCCC(=O)Nc1sc(C)c(C)c1C#N | 36 | 7 | 1 | -10 | 2 | 0
CC1CCN(S(=O)(=O)c2ccc(N/N=C(/C#N)C(N)=O)cc2)CC1 | 78* | -3 | 1 | -3 | 0 | -1
N#Cc1ccccc1Cn1c(=O)n(C2CCCC2)c(=O)c2ccccc21 | 11 | -1 | 0 | 2 | -2 | -1
CC(C)(C)c1ccc(-c2nnc(SCCC#N)n2C2CCCC2)cc1 | 66* | -2 | 0 | -4 | 0 | -2
CCOC(=O)N1CCN(CC(O)COCCC23CC4CC(CC(C4)C2)C3)CC1 (stereo not drawn) | 60* | 0 | 0 | -6 | 1 | -1
CCOc1ccc(N2CC(C(=O)NC(C)C)CC2=O)cc1 (stereo not drawn) | 60* | -3 | 2 | -5 | 0 | 2
O=C(CCC1CCCN(C(=O)c2ccc3[nH]ccc3c2)C1)N1CCN(c2ccccn2)CC1 (stereo not drawn) | 0 | -2 | 0 | 0 | 0 | 0
COc1ccccc1C1(O)CCN(CC(=O)Nc2nc(-c3ccccc3)cs2)CC1 | 21 | 2 | -1 | -8 | 20 | 0
CCOC(=O)C1CCN(CCC(=O)Nc2ccc(F)cc2)CC1 | -13 | 2 | -1 | -1 | 0 | 0
Cc1ccc(-c2ccc(C(=O)Nc3cccc(F)c3)o2)c2ccccc12 | 21 | 2 | 1 | -1 | 11 | 0
COC(=O)c1ccccc1Oc1ccc(NC(=O)CCCl)cc1 | -10 | 1 | -1 | -6 | 1 | 1
Cc1ccc(NC(=O)CSc2nnc(-c3ccccn3)n2N)c(Br)c1 | nt | -1 | nt | nt | 1 | -2
CCc1nc2ccccc2c2nc3ccccc3n12 | 11 | -4 | 0 | 3 | 0 | -2
SMILES | WT yeast gro inh | TNF death inh | DTT redox prof | PKD1 inh | zVAD death inh | PERK inh
Cc1ccccc1-c1nsc(SCC(=O)c2ccc(Cl)cc2)n1 | 7 | 0 | 0 | 1 | -1 | 0
COc1cccc(OC)c1CN1CCCC(C(=O)c2ccccc2SC)C1 (stereo not drawn) | 3 | 3 | 0 | 2 | -1 | 0
S=C1NCN(C2CCCCC2)CN1Cc1ccccc1 | 3 | 0 | -1 | 0 | 0 | 1
CC[C@@H]1C=C(C)C[C@H](C)C[C@H](OC)[C@H]2O[C@@](O)(C(=O)C(=O)N3CCCC[C@H]3C(=O)O[C@H](/C(C)=C/[C@@H]3CC[C@@H](O)[C@H](OC)C3)[C@H](C)[C@@H](O)CC1=O)[C@H](C)C[C@@H]2OC | 31 | -7 | 0 | -9 | 1 | 95*
O=C(C1CC1c1ccccc1)N1CCN(c2cccc(Cl)c2)CC1 (stereo not drawn) | 77* | 0 | -1 | -3 | 0 | -1
CCc1ccc(CN(C)Cc2nc(-c3cccc(Cl)c3)no2)nc1 | 18 | 1 | 0 | 0 | 5 | -1
c1ccc(N(c2ccccc2)c2nc(N3CCCC3)nc(-n3ccnc3)n2)cc1 | 78* | -4 | 3 | -10 | 0 | 0
Cc1cccc(OCCSCc2nc3ccccc3[nH]2)c1 | -2 | 2 | -3 | 0 | 1 | 0
Cc1ccc(O)c(-c2cc(-c3ccccc3[N+](=O)[O-])[nH]n2)c1 | 58 | -3 | 0 | -6 | 3 | 1
Cc1ccc(Oc2cc([N+](=O)[O-])cc3c2C(=O)Nc2ccccc2O3)cc1 | 64* | -1 | -1 | -3 | 1 | 0
Cc1ccc(N=Cc2c(C)[nH]n(-c3nc4ccccc4[nH]3)c2=O)cc1 | 84* | -13 | 0 | 2 | -3 | -1
CC(=O)N1CCN(c2nc(CC(C)C)c3c(c2C#N)CCC3)CC1 | -10 | -2 | -3 | -5 | 0 | 0
CC(C)(O)CC[C@@H](O)[C@](C)(O)[C@H]1CC[C@@]2(O)C3=CC(=O)[C@@H]4C[C@@H](O)[C@@H](O)C[C@]4(C)C3CC[C@]12C (stereo partly drawn) | 8 | 1 | 0 | 17 | 1 | 0
CCOC(=O)c1c(C)[nH]c(N=Nc2ccccc2C)c1C | 77* | 2 | 0 | 6 | 0 | -1
FC(F)(F)c1ccc(NC(=S)NCc2ccccc2)cc1 | 60* | 0 | 0 | 2 | 4 | 1
Cc1ccc(C(c2nnnn2C2CCCCC2)N(C)C2CCCCC2)cc1 (stereo not drawn) | 81* | -1 | 1 | 0 | 0 | 0
Cc1cc(C)n(CCNC(=O)CC2C(=O)NCCN2Cc2ccccc2C(F)(F)F)n1 (stereo not drawn) | 3 | 0 | -1 | 0 | 0 | 1
N#C/C(=C\c1cc(Cl)ccc1O)C(=O)NC1CCCCC1 | 1 | -3 | 0 | 3 | 2 | 1
C=CCc1cccc(/C=N/NC(=O)CNc2ccccc2OC)c1O | -4 | -8 | 0 | 9 | 62 | 0
COc1ccc(-c2nc(-c3ccccn3)no2)cc1 | 64* | -11 | 0 | -3 | 1 | 0
O=C1CCc2ccc(OCCCCN3CCN(c4cccc(Cl)c4Cl)CC3)cc2N1 | 84* | nt | nt | nt | nt | 1
O=S(=O)(c1ccc(Cl)c(NC(=S)Nc2ccccc2N2CCOCC2)c1)N1CCOCC1 | 10 | 1 | -1 | -3 | 0 | 1
